# hNpr1 antagonist = human Npr1 receptor antagonism | 1.6% of 76,000 active | HEK293 hNpr1 GloSensor cGMP, ANP-stimulated luminescence | P16066 | Potency, µM (series often up to 46.3 µM), for inactives: at the highest dose activity change, negative = inhibition, most hits filed as inhibitors | AID 1347048; calls by dose curve; further: nearly all actives have a fitted effect of over 60% in size
#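 Compound pre-incubated 30 min at room temperature on GloSensor-loaded HEK293 cells stably carrying hNpr1 and the pGS-40F cGMP biosensor. Stimulation uses hNppA at 0.1 nM final; luminescence is taken at baseline and 20 min post-agonist.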
# Luciferase inh = Photinus pyralis luciferase inhibition. P08659. purified P. pyralis luciferase, luminescence, biochemical. Potency, µM (series often up to 115 µM), most hits filed as inhibitors. 2.5% of 76,000 active. AID 1347043; further: nearly all actives have a fitted effect of over 65% in size
#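 Purified 10nM P. pyralis luciferase with 10uM D-luciferin and 10uM ATP in 50mM Tris acetate pH 7.5, 10mM Mg acetate, 0.01% Tween-20, 0.05% BSA. qHTS titration; luminescence read by CCD imager.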
# HEK293 tox = kills HEK 293 cells; HEK 293 viability, ATP luminescence (CellTiter-Glo), 48-72 h; Potency, µM (highest dose often 115 µM), without a hit: at the highest dose activity change, negative = cytotoxicity, most hits filed as inhibitors; 6.6% of 94,000 active; further: nearly all actives have a fitted effect of over 60% in size
#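 ATP-coupled CellTiter-Glo luminescence served as viability read-out, recorded 10 min after reagent addition at room temperature. HEK 293 cells, 250 cells/well, had been incubated with pintool-transferred compound for 48 or 72 hr at 37 degree Celsius.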
# 3T3 cytotox = NIH 3T3 cell cytotoxicity; NIH 3T3 viability, CellTiter-Glo ATP luminescence, 48-72 h; Potency, µM (titrated, usually from 96.7 µM), for the others: at the top dose activity change, negative = cytotoxicity, hits mostly inhibitors; 4.3% of 94,000 active; AID 1345082; further: nearly all actives have a fitted effect of over 55% in size
#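 First NIH 3T3 cells are plated at 400 cells/well; next compound is pinned in; then plates incubate 48 or 72 hr at 37 °C; finally CellTiter-Glo is added and luminescence read after 10 min.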
# GPT2 inh = blocks human glutamate pyruvate transaminase 2. Q8TD30. Recombinant GPT2, coupled pyruvate oxidase/HRP Amplex Red fluorescence. Potency, µM (doses to about 57.7 µM), inactives show at the highest dose activity change, negative = inhibition, hits mostly inhibitors. 0.25% of 100,000 active. AID 1671188; further: nearly all actives have a fitted effect of over 60% in size
# Target sequence (Q8TD30 whole entry, looked up): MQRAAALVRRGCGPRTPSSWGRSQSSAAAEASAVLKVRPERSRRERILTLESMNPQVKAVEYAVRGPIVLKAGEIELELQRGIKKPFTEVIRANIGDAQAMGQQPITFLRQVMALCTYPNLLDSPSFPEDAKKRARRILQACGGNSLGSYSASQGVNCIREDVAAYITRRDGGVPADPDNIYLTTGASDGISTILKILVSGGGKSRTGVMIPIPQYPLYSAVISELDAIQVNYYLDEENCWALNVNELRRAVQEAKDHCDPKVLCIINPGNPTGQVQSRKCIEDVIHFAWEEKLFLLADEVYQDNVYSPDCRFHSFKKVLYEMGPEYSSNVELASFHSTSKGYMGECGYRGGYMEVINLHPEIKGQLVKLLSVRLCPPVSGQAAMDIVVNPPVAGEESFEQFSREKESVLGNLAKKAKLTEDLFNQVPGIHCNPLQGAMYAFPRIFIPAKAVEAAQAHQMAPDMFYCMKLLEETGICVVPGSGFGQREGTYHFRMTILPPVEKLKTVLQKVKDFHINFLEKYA
#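 GPT2 10ng/uL, a-KG 250uM, L-Ala 2mM, HEPES pH7.5 + 0.0001% Tween; 30 min RT. Then Amplex mix (PO/HRP/ThPP), 30 min RT dark, fluorescence. AOA 50uM used as positive control.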
# * = called active by the depositor; i = inactive; ? = inconclusive; . = no result given; [ ] = dose if it differs, or a comment. Only some compounds are listed: those with a hit (about 10% of all), similar ones and a draw of the others. Unless noted, the call rests on the fitted dose curve; in most records, active means well fitted curve in the direction sought with a large enough effect; inconclusive means small, poorly fitted or top-dose-only effect, or another doubt; inactive means no such curve, though single readings can be large; an effect the other way counts as inactive or inconclusive. On the % scale 0 is the no-effect control and ±100 the full control effect; potency means the concentration at half of the fitted maximal effect.
SMILES,hNpr1 antagonist,Luciferase inh,HEK293 tox,3T3 cytotox,GPT2 inh
COc1ccc2c(c1)OC[C@@H]1CN(CC(C)(C)O)C(=O)CCN(C(=O)Cc3ccccc3)[C@H]21,.,.,-2.8%,?,.
O=C1c2c(nc(COc3cccc(N4CCOCC4)c3)n2Cc2ccccc2)NCCN1CC1CC1,4.9%,i,?,?,i
CCN1c2cc(C(=O)Nc3cccc(C(F)(F)F)c3)ccc2C(=O)N2CCCC21 (stereo unspecified),-5.0%,i,?,35.5µM*,i
CN1C(=O)[C@@H]2C[C@@H](CN2Cc2ccc3ccccc3n2)Oc2ccccc21,-13.3%[70.6 µM],i,?,79.4µM*,1.8%[88.5 µM]
Nc1ccc2ncnc(N3CCCC3)c2c1,-9.4%,i,?,-21.7%,1.9%
OCc1cccc(-c2ccc3ncc(Nc4ccnc(N5CCOCC5)c4)n3n2)c1,5.8%[70.6 µM],?,100µM*,?,0.9%[88.5 µM]
CCCNC(=O)N1CC(C(=O)N(C)C)C2(CCOCC2)C1 (stereo unspecified),0.6%,i,-1.5%,-11.4%,i
COc1ccc(Nc2ccc3c(n2)CN(Cc2ccccc2)C(=O)CO3)cn1,-24.2%[70.6 µM],i,79.4µM*,?,i
Cn1cc(CN2CCOC[C@H]2c2ncc(-c3ccc(S(C)(=O)=O)cc3)[nH]2)c2ccccc21,-3.4%,i,20µM*,35.5µM*,0.1%
COC(=O)[C@@H]1Cc2c([nH]c3ccccc23)[C@H]2C[C@@H](N3CCOCC3)C[C@@H](c3ccc(C(F)(F)F)cc3)N21,4.2%,i,22.4µM*,25.1µM*,?
COc1cccc(CC(=O)N2CC3CC(C2)[C@H]2CCCC(=O)N2C3)c1 (stereo partly specified),4.6%,i,5.3%,i,3.4%
Cc1ccccc1C(=O)N[C@H]1[C@H](O)[C@H](O)C[C@@H]1c1ccccc1C,-0.6%[70.6 µM],i,i,i,0.7%[88.5 µM]
CN(C)c1ccc(CN2CC[C@H](c3nc4ccc(C(F)(F)F)cc4[nH]3)C2)cc1,?,i,31.6µM*,31.6µM*,i
Cc1ccc([S+](=O)([O-])NC2CCN(C(=O)c3ccc(-c4cccs4)cc3)CC2)cc1,.,.,?,?,-19.2%
Cc1nn(-c2ccccc2)c2c1C(C(C)C)N(C1CCCN([S+](=O)([O-])c3c(C)noc3C)C1)C2=O (stereo unspecified),.,.,-18.9%,-21.0%,.
COc1cccc(-c2ccnc3nc(C4CCC4)nn23)c1,-11.2%,i,-12.1%,-24.2%,-4.9%
COc1cc(-c2nc(CN3CCCC(CN)C3)c(C)o2)cc2c1OCO2 (stereo unspecified),-3.5%,i,39.8µM*,?,?
Cc1ccc(CC(=O)N2CCCN(c3cc(-c4ccccc4)[nH]n3)CC2)cc1,-18.2%,i,50.1µM*,?,?
CC1(C(=O)NCCCn2ccnc2)CCc2cnc(NCc3ccccc3)nc21 (stereo unspecified),4.1%[70.6 µM],i,-21.5%[172 µM],31.6µM*,i
O=C(NCc1ccccc1)C1CCCN(Cc2cccc(-c3ccsc3)c2)C1 (stereo unspecified),.,.,?,39.8µM*,.
CNC(=O)CCn1ncc2cc(OC3CCc4cccc(-c5ccc(OC)cc5)c43)ccc21 (stereo unspecified),-18.7%[70.6 µM],i,79.4µM*,50.1µM*,-0.9%[88.5 µM]
COc1cc(-c2cc(-c3ccccc3)nc3c(C)noc23)ccn1,-18.7%[70.6 µM],i,-26.5%[172 µM],?,4.1%[88.5 µM]
N#Cc1cccc(C(=O)N[C@H]2[C@H](O)[C@H](O)C[C@@H]2c2cccnc2)c1,5.2%[70.6 µM],i,-7.9%[172 µM],i,0.9%[88.5 µM]
COc1ccc(CN2CC3(COCC2=O)CN(c2ccccc2)C3)cc1F,-18.2%[70.6 µM],i,?,?,i
COc1cc(N2CCC(O)CC2)ccc1Nc1nc(Nc2ccccc2S(=O)(=O)C(C)C)c2[nH]cnc2n1,.,.,.,.,17.8µM*
SMILES,hNpr1 antagonist,Luciferase inh,HEK293 tox,3T3 cytotox,GPT2 inh
O=C1CC(c2nc(-c3ccc4nc[nH]c4c3)no2)CN1C1CC1 (stereo unspecified),1.1%,i,-8.6%,-8.1%,3.7%
O=C(Cn1cc(C(F)(F)F)ccc1=O)N1CCn2nc(CO)cc2C1,2.1%,i,i,4.7%,3.4%
O=Cc1ccc(-c2cc(C(F)(F)F)ccc2Cl)cc1,.,.,-0.6%[172 µM],-2.6%[138 µM],-5.6%[88.5 µM]
Cc1ccc(Nc2ccnc(N3CCCN(C(=O)C4CCCC4)C3)n2)cc1,.,.,12.6µM*,?,-12.3%
COc1ccc(-c2nc(C3CC3)nc3c2CCN(C(=O)c2ccc(C)cc2)CC3)cc1,.,.,?,-29.5%,-1.1%
COc1ccc(NC(=O)N2CCC3(CC2)CN(c2ccccc2)C3=O)cc1OC,.,.,39.8µM*,-29.8%,?
O=C(OCc1ccccc1)N1CCOCC12CCN(Cc1ccncc1)CC2,-5.3%[70.6 µM],i,50.1µM*,35.5µM*,i
NC(=O)C1CCN(C(=O)C[C@@H]2CCNC[C@@H]2Cc2cc(COc3ccccc3)on2)CC1,-1.6%,i,i,i,i
CC1(C(=O)NCC2CCCO2)CCc2cnc(NCc3ccccc3)nc21 (stereo unspecified),-4.8%[70.6 µM],i,-25.9%[172 µM],50.1µM*,-2.2%[88.5 µM]
CN1CCC(Cn2ccc3c(N4CCOCC4)nc(-c4cccc5[nH]ccc45)cc32)CC1,-0.5%[70.6 µM],i,63.1µM*,35.5µM*,2.7%[88.5 µM]
Cc1ncsc1CN1CCC(N2C(=O)C(OCC3CC3)C23CCCCC3)CC1 (stereo unspecified),-2.2%,i,?,-27.3%,i
O=C(Nc1cccc(C(F)(F)F)c1)N[C@H]1CO[C@H]2[C@@H]1OC[C@@H]2Nc1nccc(C2CCCC2)n1,-6.2%,i,?,79.4µM*,i
NC(=O)COc1ccc(C(=O)N[C@@H]2CN(Cc3ccccn3)CCC[C@H]2O)cc1,4.2%[70.6 µM],i,?,?,-14.2%[88.5 µM]
O=c1n(-c2ccncc2)nc2n1CCN(Cc1ccc(OC(F)(F)F)cc1)C2,?,i,22.4µM*,?,i
COCC(=O)N1CCC(Oc2ccc(C(=O)NCCN3CCNC3=O)cc2)CC1,4.6%,i,i,-15.0%,-21.3%
O=C(Nc1cccc2ccccc12)O[C@@H]1CO[C@H]2[C@@H]1OC[C@@H]2NS(=O)(=O)c1cccs1,0.9%,i,?,?,-6.6%
O=C(c1cccs1)N1CCCC(n2cc(-c3nc(-c4ccccc4)no3)nn2)C1 (stereo unspecified),?,35.5µM*,?,?,i
Cc1noc(C)c1-c1cc2c(cc(C)n2CCN(C)C)c(-c2ccnn2C)n1,-14.4%[70.6 µM],i,?,44.7µM*,-40.7%[88.5 µM]
